NPR1 antag – antagonists of human natriuretic peptide receptor Npr1. P16066. HEK293 hNpr1 GloSensor cGMP, ANP-stimulated luminescence. Potency, µM (top dose mostly 46.3 µM), most hits filed as inhibitors. 76,000 compounds, 1.6% hits. AID 1347048; calls by dose curve; also: nearly all actives have a fitted effect of over 60% in size
Target sequence (P16066 whole entry, looked up): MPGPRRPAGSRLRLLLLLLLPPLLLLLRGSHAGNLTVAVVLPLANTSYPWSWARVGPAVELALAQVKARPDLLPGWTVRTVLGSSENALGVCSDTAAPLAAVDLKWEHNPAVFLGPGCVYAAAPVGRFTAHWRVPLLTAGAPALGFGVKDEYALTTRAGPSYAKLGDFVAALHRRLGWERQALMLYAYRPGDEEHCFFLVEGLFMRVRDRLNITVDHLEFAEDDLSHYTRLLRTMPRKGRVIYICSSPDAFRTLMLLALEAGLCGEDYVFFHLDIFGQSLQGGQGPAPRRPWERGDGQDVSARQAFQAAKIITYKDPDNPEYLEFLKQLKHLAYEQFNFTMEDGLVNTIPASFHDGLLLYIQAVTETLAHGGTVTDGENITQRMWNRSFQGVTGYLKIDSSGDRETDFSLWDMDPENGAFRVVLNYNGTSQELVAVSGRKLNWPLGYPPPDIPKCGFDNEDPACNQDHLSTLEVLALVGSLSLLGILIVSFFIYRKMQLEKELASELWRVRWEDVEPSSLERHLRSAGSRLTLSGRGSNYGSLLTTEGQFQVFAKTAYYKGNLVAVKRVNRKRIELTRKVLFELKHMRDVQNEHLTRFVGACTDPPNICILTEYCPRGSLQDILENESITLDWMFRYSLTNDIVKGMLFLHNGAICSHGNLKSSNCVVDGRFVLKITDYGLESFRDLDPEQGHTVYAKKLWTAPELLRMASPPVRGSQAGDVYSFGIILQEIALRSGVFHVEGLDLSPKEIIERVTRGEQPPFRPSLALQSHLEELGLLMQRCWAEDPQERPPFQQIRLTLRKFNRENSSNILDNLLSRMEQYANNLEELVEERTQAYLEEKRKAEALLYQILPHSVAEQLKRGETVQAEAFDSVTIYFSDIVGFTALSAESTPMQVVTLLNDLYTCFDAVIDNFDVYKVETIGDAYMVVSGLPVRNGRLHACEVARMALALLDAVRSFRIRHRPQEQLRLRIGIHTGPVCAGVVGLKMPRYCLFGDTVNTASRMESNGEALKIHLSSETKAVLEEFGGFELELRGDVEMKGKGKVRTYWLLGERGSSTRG
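HEK293 cells stably expressing human Npr1 and cGMP GloSensor pGS-40F, loaded 2 h with 2% GloSensor reagent, given compound 30 min at room temperature. Luminescence read before and 20 min after 0.1 nM hNppA.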
3T3 cytotox – kills NIH 3T3 cells; 94,000 compounds, 4.3% hits; NIH 3T3 viability, CellTiter-Glo ATP luminescence, 48-72 h; Potency, µM (top dose mostly 96.7 µM), actives largely listed as inhibitors; AID 1345082; also: nearly all actives have a fitted effect of over 55% in size
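First NIH 3T3 cells are plated at 400 cells/well; next compound is pinned in; then plates incubate 48 or 72 hr at 37 °C; finally CellTiter-Glo is added and luminescence read after 10 min.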
SNCA expr inh – SNCA gene expression inhibition; HEK-293 SNCA-luciferase knock-in, luminescence, 24 h; Potency, µM (top dose mostly 57.2 µM), usual class: inhibitors; 140,000 compounds, 0.17% hits; AID 1671194; also: nearly all actives have a fitted effect of over 45% in size
Luciferase inh – inhibitors of firefly (Photinus pyralis) luciferase; P08659; Potency, µM (doses to about 115 µM), actives largely listed as inhibitors; purified P. pyralis luciferase, luminescence, biochemical; 76,000 compounds, 2.5% hits; also: nearly all actives have a fitted effect of over 65% in size
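FLuc 10nM, D-luciferin 10uM, ATP 10uM, Mg acetate 10mM, Tris acetate pH 7.5, Tween/BSA; cpd qHTS; enzyme added last; CCD luminescence.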
HEK293 viab – reduces viability of HEK-293 SNCA reporter cells; HEK-293-SNCA-luc viability, GF-AFC fluorescence, 24 h; Potency, µM (top dose mostly 57.1 µM), usual class: cytotoxic; 150,000 compounds, 0.12% hits; also: nearly all actives have a fitted effect of over 30% in size
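HEK-293-SNCA-luc cells (1500/well) plated 24 h, then exposed 24 h to a dilution series; GF-AFC added 30 min at 37C, fluorescence 405/540 nm; normalised to medium-only and DMSO wells, Hill fit.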
HEK cytotox – cytotoxic compounds in HEK 293 cells; HEK 293 viability, ATP luminescence (CellTiter-Glo), 48-72 h; Potency, µM (highest dose often 115 µM), most hits filed as inhibitors; 94,000 compounds, 6.6% hits; AID 1345083; also: nearly all actives have a fitted effect of over 60% in size
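HEK 293 cells at 250 cells/well were exposed to compounds by pintool transfer for 48 or 72 hr at 37 degree Celsius, 5% CO2. Viability was read as ATP-coupled luminescence with CellTiter-Glo after 10 min at room temperature.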
Large screens that a line does not name were inactive. An excerpt weighted towards active compounds, which were near 7.4% of everything screened. Unless noted, calls follow the shape of the dose curve; as a rule, active = well fitted curve in the direction sought with a large enough effect; inconclusive = small, poorly fitted or top-dose-only effect, or another doubt; inactive = no such curve, though single readings can be large; an effect the other way counts as inactive or inconclusive.

O=C1CCCCCN1C1CCN(Cc2cccc3ccccc23)CC1	3T3 cytotox 79.4µM, HEK cytotox 79.4µM
COc1ccc(-c2ccc(C(=O)N3CCN(C(=O)Nc4ccccc4)CC3)cc2)nn1	none (no result: NPR1 antag, SNCA expr inh, Luciferase inh, HEK293 viab)
CCN1c2cc(C(=O)Nc3ccc(OC(F)(F)F)cc3)ccc2C(=O)N2CCCCCC21 (stereo unspecified)	3T3 cytotox 25µM, SNCA expr inh inconclusive, HEK cytotox 32µM
Cn1cc(CN2C[C@@H](F)[C@@H](OCc3nc4ncccc4[nH]3)C2)c2ccccc21	3T3 cytotox inconclusive, HEK cytotox 89µM
CC(C)N1C[C@H](Oc2ccccc2)[C@@H]1C1CCN(C(=O)c2cccc(C#N)c2)CC1	none (no result: NPR1 antag, Luciferase inh)
COc1ccc(-c2cc(C[C@H]3CNCC[C@H]3CC(=O)N3CCC(n4c(=O)[nH]c5ccccc54)CC3)no2)cc1	3T3 cytotox inconclusive, HEK cytotox inconclusive
CCN1c2cc(C(=O)Nc3cccc(OC)c3)ccc2C(=O)N2CCCCC21 (stereo unspecified)	3T3 cytotox inconclusive, HEK cytotox 45µM
Cc1ccc(-c2cn3c(n2)CO[C@@H](CNC(=O)NCc2ccccc2)C3)cc1	Luciferase inh 71µM, HEK cytotox inconclusive
CCC1Oc2ccc(NC(=O)c3ccc4c(c3)OCO4)cc2CN(Cc2ccccc2)C1=O (stereo unspecified)	HEK cytotox 89µM
Cc1ccc(Nc2ccnc(N3CCC(N[S+](=O)([O-])c4cccs4)CC3)n2)cc1	3T3 cytotox 35µM, HEK cytotox 22µM (no result: NPR1 antag, Luciferase inh)
O=C(NCCCc1ccccc1)C1CCCN1C(=O)c1cccc(-c2cccnc2)c1 (stereo unspecified)	3T3 cytotox inconclusive (no result: NPR1 antag, SNCA expr inh, Luciferase inh, HEK293 viab)
O=C(NC1CCCN(c2cc(-c3ccccc3)[nH]n2)C1)c1ccc(F)cc1Cl (stereo unspecified)	3T3 cytotox inconclusive, Luciferase inh inconclusive, HEK cytotox inconclusive
COc1ccc(F)cc1-c1cccc(C(=O)NCCN[S+](=O)([O-])c2ccc(C)cc2)c1	3T3 cytotox inconclusive, HEK cytotox inconclusive (no result: NPR1 antag, Luciferase inh)
CN(C)c1nccnc1OC1CCN(C(=O)CCCc2ccccc2)C1 (stereo unspecified)	Luciferase inh inconclusive, HEK cytotox 79.4µM
COc1ccccc1-c1cccc(CN2CCC(NC(=O)c3ccc(F)cc3)CC2)c1	3T3 cytotox inconclusive, HEK cytotox 40µM (no result: NPR1 antag, Luciferase inh)
O=C(CC1=C2CCCCC2N(Cc2ccccc2)C1=O)N1CCc2ccccc2C1 (stereo unspecified)	3T3 cytotox inconclusive, HEK cytotox 50µM
COc1cccc(CN2Cc3nc(-c4cc5ccccc5o4)ccc3OCC2=O)c1	3T3 cytotox inconclusive, HEK cytotox 79.4µM
COc1cc(-c2ccnc3nc(Cc4ccc(F)cc4)nn23)cc(OC)c1OC	3T3 cytotox inconclusive, SNCA expr inh inconclusive, HEK293 viab inconclusive, HEK cytotox 31.6µM
COc1ccc(-c2cn3cc(C(=O)NCc4cccs4)nc3s2)cc1	none (no result: NPR1 antag, Luciferase inh)
CC(=O)NCc1nnc2n1C(C(=O)NCc1ccccc1F)CC2 (stereo unspecified)	none (no result: NPR1 antag, Luciferase inh)
COCCCNC(=O)C(C)(C)Oc1nn(Cc2cccnc2)c2ccc(COC)cc12	3T3 cytotox inconclusive
C#CCNC(=O)c1ccc2oc(-c3ccccn3)nc2c1	3T3 cytotox inconclusive, HEK cytotox inconclusive (no result: NPR1 antag, Luciferase inh)
NC(=O)c1cccc(-c2cc3c(cn2)CN(CCc2ccccc2)CCN3)c1	3T3 cytotox 89.1µM, SNCA expr inh inconclusive, Luciferase inh inconclusive, HEK cytotox inconclusive
COc1ccccc1-c1cc(C(=O)NCc2cccnc2)nn2cccc12	3T3 cytotox inconclusive, HEK cytotox inconclusive (no result: NPR1 antag, Luciferase inh)
O=C(c1cc(-c2ccsc2)c2nncn2n1)N1CCOCC1	3T3 cytotox inconclusive (no result: NPR1 antag, Luciferase inh)
CCCCn1c(=O)c(C(=O)NCC2CCCCC2)nc2cccnc21	3T3 cytotox inconclusive, HEK cytotox 35.5µM (no result: NPR1 antag, Luciferase inh)
COc1cccc(CN2CCNc3cc(-c4ccccc4)ncc3C2)c1	3T3 cytotox inconclusive, Luciferase inh 39.8µM, HEK293 viab inconclusive, HEK cytotox inconclusive
COc1ccc(-c2noc(-c3cccn3CC(=O)N3CCC(C)CC3)n2)cc1F	3T3 cytotox inconclusive, Luciferase inh 11.2µM
Cc1c(-c2ccccc2F)[nH]c2ccc(CNC(=O)CCN3CCCO3)cc12	3T3 cytotox inconclusive, Luciferase inh 16µM, HEK cytotox inconclusive
COc1ccc(-c2cccc(C(=O)N3CCN([S+](=O)([O-])c4c(C)noc4C)CC3)c2)nn1	3T3 cytotox inconclusive (no result: NPR1 antag, SNCA expr inh, Luciferase inh, HEK293 viab)
CNC(=O)c1ccc2c(c1)C1(CCN(CC3CC3)C1)CN2Cc1ccccc1 (stereo unspecified)	3T3 cytotox inconclusive, HEK cytotox 100µM
Cn1ncc2c(C(=O)NCC(F)F)cc(-c3cccc(C(F)(F)F)c3)nc21	none (no result: NPR1 antag, SNCA expr inh, Luciferase inh, HEK293 viab)
Cc1noc2c(NCC3CCOCC3)cc(-c3cccnc3)nc12	3T3 cytotox inconclusive
COc1cc(OC)c(CNC(=O)c2c(C)noc2-c2ccc(OC(F)(F)F)cc2)c(OC)c1	3T3 cytotox inconclusive, HEK cytotox 40µM
COc1ccc(-c2c(C(=O)NC3CCCCC3)nc3sccn23)cc1	HEK cytotox inconclusive (no result: NPR1 antag, Luciferase inh)
CN(Cc1cccnc1)c1ccc2ncc(Nc3ccc4c(c3)OCO4)n2n1	3T3 cytotox inconclusive, HEK293 viab inconclusive, HEK cytotox inconclusive
COc1ccc(C(=O)N2CCCC(C(=O)N3CCC(N4Cc5cccn5C4=O)CC3)C2)cc1 (stereo unspecified)	HEK cytotox inconclusive (no result: NPR1 antag, Luciferase inh)
Cc1onc(C(=O)N2CCC(CCOc3ccc(F)cc3)C2)c1Cn1cc(Cl)cn1 (stereo unspecified)	NPR1 antag inconclusive, 3T3 cytotox 45µM, HEK cytotox inconclusive
COc1ccc(CN2CCNc3cc(-c4ccccc4)ncc3C2)cc1O	3T3 cytotox inconclusive, HEK cytotox 89.1µM
CC(NC(=O)c1ccc2cccc(F)c2n1)c1ccccc1-n1cccn1 (stereo unspecified)	3T3 cytotox inconclusive, Luciferase inh 35.5µM, HEK cytotox inconclusive
FC(F)(F)c1cccc(-c2nccn3c(C4CN(Cc5ccc6cn[nH]c6c5)C4)ncc23)c1	3T3 cytotox 39.8µM, HEK293 viab inconclusive, HEK cytotox 44.7µM
CS(=O)(=O)N1CCC2(CC1)CN(c1cccc(F)c1)C2c1ccccc1 (stereo unspecified)	3T3 cytotox inconclusive, HEK cytotox 12.6µM (no result: NPR1 antag, Luciferase inh)
CSCC(=O)N1CCCC(CCc2cccc(F)c2)C1 (stereo unspecified)	3T3 cytotox inconclusive, Luciferase inh inconclusive, HEK cytotox 20µM

Assay outcomes as filed in PubChem.
